Source: PubChem BioAssay (Tox21)
Inconclusive results are not listed. A number with no mark means an inactive call. Calls of active or inactive are those of the source. The call rests on the fitted dose curve; in most records, active means well fitted cell-killing curve with a large enough effect in the repeat runs; inconclusive means weak or mixed curves, or effect the other way; inactive means flat fitted curve, though single readings scatter.
On the % scale 0 is the no-effect control and ±100 the full control effect; potency means the concentration at half of the fitted maximal effect.

Test: qHTS assay to identify small molecule agonists of the TGF-beta/Smad signaling pathway - cell viability counter screen (AID 1346829); further: nearly all actives have a fitted effect of over 45% in size; on activity change, negative = cytotoxicity: top concentration of the series differs between compounds
Details: SBE-bla HEK293T viability, CellTiter-Glo luminescence, 5 h; series mostly up to 76.8 µM; activity change, negative = cytotoxicity: at the top concentration
From the text: National Center for Advancing Translational Sciences [NCATS]
NIH Chemical Genomics Center [NCGC]
U.S. Environmental Protection Agency [EPA]
National Institutes of Environmental Health Sciences [NIEHS]
National Toxicology Program [NTP]
U.S. Food and Drug Administration [FDA]
Transforming growth factor beta (TGF-beta) superfamily consists of a large number of structurally related dimeric proteins that act as hormones or local mediators in regulating a wide range of biological functions. This superfamily includes TGF-betas themselves, the bone morphogenetic proteins (BMPs) and the activins. These ligands induce oligomerization of serine/threonine receptor kinases and phosphorylate the cytoplasmic signaling molecules of Smad protein family. CellSensor SBE-bla HEK 293T cell line (Life Technologies, Carlsbad, CA), responsive to TGF-beta was used to screen Tox21 10K compound library for identification of agonists/antagonists of the Smad signaling pathway. This cell line contains a beta-lactamase reporter gene under control of the Smad binding element (SBE) stably integrated into HEK 293T cells. Also cytotoxicity of the compounds was tested in parallel by measuring the cell viability using CellTiter-Glo assay system in the same wells.
Tox21 Assay Protocol Summary:
SBE-bla HEK 293T cells were dispensed at 4,000/well in 6 uL of assay medium into black wall/clear-bottom 1536-well plates using a Multidrop Combi (ThermoFisher Scientific, Waltham, MA) dispenser. After the assay plates were incubated at 37 C and 5% CO2 for an overnight, 23 nL of compounds dissolved in DMSO, positive controls or DMSO only was transferred to the assay plate by a Pintool station (Kalypsys, San Diego, CA). The assay plates were incubated at 37 C and 5% CO2 for 5 hr. One uL of LiveBLAzer B/G FRET substrate (Life Technologies) was added using a Flying Reagent Dispenser (FRD, Aurora Discovery, San Diego, CA) and the plates were incubated at room temperature for 2 hr. Fluorescence intensity (405 nm excitation, 460 nm and 530 nm emissions) was measured using an Envision plate reader (PerkinElmer, Shelton, CT). For cytotoxicity read, 4 uL of CellTiter-Glo reagent (Promega Corporation, Madison, WI) was added to each well of the assay plates using FRD. After 30min incubation at room temperature, the luminescence intensity was measured using ViewLux plate reader (PerkinElmer).
With `CCCCCCCCNC(C)C(O)c1ccc(SC(C)C)cc1` (stereo not given) the Potency was 23.9 µM (active).
With `CCCCCCCCCCCCc1ccc(O)cc1` the Potency was 49 µM (active).
In the case of `COCCCC/C(=N\OCCN)c1ccc(C(F)(F)F)cc1`, the “activity change, negative = cytotoxicity” value is reported as -11.7% [at 35.3 µM].
For `Oc1ccc(N=Nc2ccccc2)cc1`, the “activity change, negative = cytotoxicity” value was 1.39%.
With `COc1cccc(N)c1` the “activity change, negative = cytotoxicity” value was -4.8%.
For `CCOC(=O)O[C@]1(C(=O)OCCl)CC[C@H]2[C@@H]3CCC4=CC(=O)C=C[C@]4(C)[C@H]3[C@@H](O)C[C@@]21C`, the “activity change, negative = cytotoxicity” value was -8.29% [at 35.3 µM].
In the case of `Cc1cccc2c1cc1ccc3cccc4ccc2c1c34`, the “activity change, negative = cytotoxicity” value is reported as -16.3%.
With `CC[C@H](c1ccc(O)cc1)[C@@H](CC)c1ccc(O)cc1` the Potency was “inactive”.
`[O-][n+]1ccccc1SSc1cccc[n+]1[O-]` gave an activity change, negative = cytotoxicity of -3.22% [at 15.8 µM].
With `CCCC1O[C@@H]2C[C@H]3[C@@H]4CCC5=CC(=O)C=C[C@]5(C)[C@H]4[C@@H](O)C[C@]3(C)[C@]2(C(=O)CO)O1` (stereo not given in full) the Potency was “inactive”.
For `N=C1N=C(N)c2ccccc21`, the “activity change, negative = cytotoxicity” value was 15.1%.
In the case of `Fc1ccc([C@@H]2CCNC[C@H]2COc2ccc3c(c2)OCO3)cc1`, the “activity change, negative = cytotoxicity” value is reported as 0% [at 35.3 µM].
For `Cc1cccc(CN2CCN(C(c3ccccc3)c3ccc(Cl)cc3)CC2)c1` (stereo not given), the “activity change, negative = cytotoxicity” value was -14.4% [at 35.3 µM].
With `O=C(Nc1ccc(Oc2ccc(Cl)cc2)c(Cl)c1)c1cc(I)cc(I)c1O` the “activity change, negative = cytotoxicity” value was -26.1% [at 35.3 µM].
For `CC(C)(C)C(=O)OCOC(=O)C1N2C(=O)CC2S(=O)(=O)C1(C)C` (stereo not given), the “activity change, negative = cytotoxicity” value was 17.7% [at 35.3 µM].
For `CCCC/C=C/CCCCO`, the “activity change, negative = cytotoxicity” value was -5.33%.
With `Oc1cc2ccccc2c2ccccc12` the Potency was 5.49 µM (active).
With `CCCCCOC(=O)CCCC` the “activity change, negative = cytotoxicity” value was -13%.
In the case of `COc1cc(/C=C/C(=O)O[C@H]2CC[C@]34C[C@]35CC[C@]3(C)[C@@H]([C@H](C)CCC=C(C)C)CC[C@@]3(C)[C@@H]5CC[C@H]4C2(C)C)ccc1O`, the “activity change, negative = cytotoxicity” value is reported as -8.61% [at 35.3 µM].
With `CN(C/C=C/C#CC(C)(C)C)Cc1cccc2ccccc12` the “activity change, negative = cytotoxicity” value was -22.4% [at 35.3 µM].
For `CCCCN(CCCC)c1ccc(C(=O)c2ccccc2C(=O)O)c(O)c1`, the “activity change, negative = cytotoxicity” value was 3.7%.
With `O=C(N/N=C/c1ccccc1O)c1ccncc1` the “activity change, negative = cytotoxicity” value was 5.04% [at 35.3 µM].
In the case of `Nc1ccccc1O`, the “activity change, negative = cytotoxicity” value is reported as -0.0845%.
For `CN1CCN(CCC(=O)N2c3ccccc3Sc3ccc(C(F)(F)F)cc32)CC1`, the “activity change, negative = cytotoxicity” value was 0.805% [at 35.3 µM].
In the case of `Cc1cccc(S(=O)(=O)O)c1C`, the “activity change, negative = cytotoxicity” value is reported as 4.62%.
For `Oc1cccc(-c2c3nc(c(-c4cccc(O)c4)c4ccc([nH]4)c(-c4cccc(O)c4)c4nc(c(-c5cccc(O)c5)c5ccc2[nH]5)CC4)C=C3)c1`, the “activity change, negative = cytotoxicity” value was 2.99% [at 35.3 µM].
With `C[n+]1ccn(Cc2ccccc2)c1` the “activity change, negative = cytotoxicity” value was 5.47%.
With `Oc1ccc2cc(SSc3ccc4cc(O)ccc4c3)ccc2c1` the Potency was “inactive”.
In the case of `CCC(N)(CO)CO`, the “activity change, negative = cytotoxicity” value is reported as 4.18%.
In the case of `CCN(CCC#N)c1ccc(N=Nc2c(Cl)cc([N+](=O)[O-])cc2Cl)cc1`, the “activity change, negative = cytotoxicity” value is reported as -7.07%.
In the case of `CCOC(=O)O[C@H](C)OC(=O)c1ccc2c(c1)cc(C(=O)NC1CCN(C(C)C)CC1)n2Cc1cc(-c2ccc(Cl)s2)on1`, the Potency is reported as 45.8 µM (active).
For `O=C(OCC1CO1)C1CCCCC1C(=O)OCC1CO1` (stereo not given), the “activity change, negative = cytotoxicity” value was 0.292%.
For `Cc1oc(-c2ccccc2)nc1CCC(=O)c1ccc(CC2SC(=O)NC2=O)cc1` (stereo not given), the “activity change, negative = cytotoxicity” value was 6.97% [at 35.3 µM].
In the case of `Cc1ccc(-n2nc(C(C)(C)C)cc2NC(=O)Nc2ccc(OCCN3CCOCC3)c3ccccc23)cc1`, the “activity change, negative = cytotoxicity” value is reported as 11.1% [at 35.3 µM].
In the case of `CO[Si](CCCNc1ccccc1)(OC)OC`, the “activity change, negative = cytotoxicity” value is reported as 2.33%.
For `CCCCC(CC)CN=C(N)NC(N)=NCCCCCCN=C(N)NC(N)=NCC(CC)CCCC` (stereo not given), the Potency was 23.9 µM (active).
With `O=C(O)c1ccc(Cl)c(Cl)c1` the “activity change, negative = cytotoxicity” value was -2.71%.
In the case of `CCCCN(CCCC)C(=O)N(CCCC)CCCC`, the “activity change, negative = cytotoxicity” value is reported as -15%.
With `CCCCCCCCCCCCCCCCCC[N+](C)(C)C` the Potency was 43.8 µM (active).
In the case of `c1ccc(CSCc2ccccc2)cc1`, the “activity change, negative = cytotoxicity” value is reported as -3.07%.
